Reference: the supplement of paper PMC8728848
Many of the other results were omitted from the sample, so the strongest signals are more common in it than they were.

Key:
Assay in all cases: glycan array binding signal (z-score within array); higher = stronger binding
Settings in all cases: glycan notation: IUPAC condensed, linker removed
[1] = target: Fuc(a1-2)Gal(b1-4)GlcNAc6S
Summary of the method: (§1)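 The binding signal is a Z-score computed within each array and averaged over linkers. Arrays of the same protein sequence at different concentrations or buffers were also averaged together. Data originate from 3228 arrays in the Consortium for Functional Glycomics database, kept only where the protein sequence was available.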

[2] = target: Fuc(a1-2)Gal(b1-4)[Fuc(a1-3)]GlcNAc
Summary of the method: as §1

[3] = target: Fuc(a1-2)Gal6S(b1-4)GlcNAc
Summary of the method: as §1

[4] = target: Fuc(a1-2)[Gal(a1-3)]Gal(b1-3)GlcNAc
Summary of the method: as §1

[5] = target: Fuc(a1-2)[GalNAc(a1-3)]Gal
Summary of the method: as §1

[6] = target: Gal(a1-3)Gal(b1-4)[Fuc(a1-3)]GlcNAc
Summary of the method: as §1

Gal(b1-2)Gal = target: Gal(b1-2)Gal
Summary of the method: as §1

[7] = target: Gal(b1-3)GalNAc(b1-3)Gal(a1-4)Gal(b1-4)Glc
Summary of the method: as §1

[8] = target: Gal(b1-3)[Fuc(a1-4)]GlcNAc(b1-3)Gal(b1-3)[Fuc(a1-4)]GlcNAc
Summary of the method: as §1

[9] = target: Gal(b1-4)GalNAc(b1-3)[Fuc(a1-2)]Gal(b1-4)GlcNAc
Summary of the method: as §1

[10] = target: Gal(b1-4)GlcNAc(a1-6)Gal(b1-4)GlcNAc
Summary of the method: as §1

[11] = target: Gal(b1-4)GlcNAc(b1-3)[Gal(b1-4)GlcNAc(b1-6)]Gal(b1-4)GlcNAc
Summary of the method: as §1

[12] = target: Gal(b1-4)GlcNAc(b1-3)[GlcNAc(b1-6)]Gal(b1-4)GlcNAc
Summary of the method: as §1

[13] = target: Gal(b1-4)GlcNAc(b1-6)[Gal(b1-3)]GalNAc
Summary of the method: as §1

GalNAc(b1-3)Gal = target: GalNAc(b1-3)Gal
Summary of the method: as §1

[14] = target: GalNAc(b1-3)Gal(a1-4)Gal(b1-4)GlcNAc
Summary of the method: as §1

GlcA(b1-6)Gal = target: GlcA(b1-6)Gal
Summary of the method: as §1

GlcNAc(b1-3)Gal(b1-4)Glc = target: GlcNAc(b1-3)Gal(b1-4)Glc
Summary of the method: as §1

[15] = target: GlcNAc(b1-4)GlcNAc(b1-4)GlcNAc(b1-4)GlcNAc(b1-4)GlcNAc
Summary of the method: as §1

[16] = target: GlcNAc(b1-6)Gal(b1-4)GlcNAc
Summary of the method: as §1

[17] = target: Man(a1-2)Man(a1-3)[Man(a1-2)Man(a1-6)]Man(a1-6)[Man(a1-2)Man(a1-2)Man(a1-3)]Man
Summary of the method: as §1

[18] = target: Neu5Ac(a2-3)Gal(b1-3)[Fuc(a1-4)]GlcNAc(b1-3)Gal(b1-4)[Fuc(a1-3)]GlcNAc
Summary of the method: as §1

[19] = target: Neu5Ac(a2-3)Gal(b1-4)GlcNAc(b1-2)Man(a1-3)[Neu5Ac(a2-6)Gal(b1-4)GlcNAc(b1-2)Man(a1-6)]Man(b1-4)GlcNAc(b1-4)GlcNAc
Summary of the method: as §1

[20] = target: Neu5Ac(a2-3)GalNAc(b1-4)GlcNAc
Summary of the method: as §1

Neu5Ac(a2-6)Gal = target: Neu5Ac(a2-6)Gal
Summary of the method: as §1

[21] = target: Neu5Ac(a2-6)Gal(b1-4)GlcNAc6S
Summary of the method: as §1

[22] = target: Neu5Ac(a2-8)Neu5Ac(a2-8)Neu5Ac(a2-3)Gal(b1-4)Glc
Summary of the method: as §1

[23] = target: Neu5Ac9Ac(a2-6)Gal(b1-4)GlcNAc
Summary of the method: as §1

[24] = target: Neu5Gc(a2-3)Gal(b1-4)GlcNAc
Summary of the method: as §1

[25] = target: Fuc(a1-2)Gal(b1-4)GlcNAc(b1-3)Gal(b1-4)GlcNAc(b1-3)Gal(b1-4)GlcNAc
Summary of the method: as §1

Fuc(a1-2)GlcNAc = target: Fuc(a1-2)GlcNAc
Summary of the method: as §1

Fuc(b1-3)GlcNAc = target: Fuc(b1-3)GlcNAc
Summary of the method: as §1

Gal(a1-3)GalNAc = target: Gal(a1-3)GalNAc
Summary of the method: as §1

Gal(a1-4)Gal(b1-4)Glc = target: Gal(a1-4)Gal(b1-4)Glc
Summary of the method: as §1

[26] = target: Gal(b1-3)[GlcNAc(b1-6)]GalNAc
Summary of the method: as §1

GalNAc(b1-3)GalNAc = target: GalNAc(b1-3)GalNAc
Summary of the method: as §1

[27] = target: GlcNAc(b1-3)[GlcNAc(b1-6)]GlcNAc(b1-4)GlcNAc
Summary of the method: as §1

[28] = target: GlcNAc(b1-4)GlcNAc(b1-4)GlcNAc
Summary of the method: as §1

Man(a1-2)Man(a1-3)Man = target: Man(a1-2)Man(a1-3)Man
Summary of the method: as §1

[29] = target: Neu5Ac(a2-3)[Neu5Ac(a2-6)]GalNAc
Summary of the method: as §1

Row | Binder | glycan array binding signal (z-score) [1] | glycan array binding signal (z-score) [2] | glycan array binding signal (z-score) [3] | glycan array binding signal (z-score) [4] | glycan array binding signal (z-score) [5] | glycan array binding signal (z-score) [6] | glycan array binding signal (z-score) (Gal(b1-2)Gal) | glycan array binding signal (z-score) [7] | glycan array binding signal (z-score) [8] | glycan array binding signal (z-score) [9] | glycan array binding signal (z-score) [10] | glycan array binding signal (z-score) [11] | glycan array binding signal (z-score) [12] | glycan array binding signal (z-score) [13] | glycan array binding signal (z-score) (GalNAc(b1-3)Gal) | glycan array binding signal (z-score) [14] | glycan array binding signal (z-score) (GlcA(b1-6)Gal) | glycan array binding signal (z-score) (GlcNAc(b1-3)Gal(b1-4)Glc) | glycan array binding signal (z-score) [15] | glycan array binding signal (z-score) [16] | glycan array binding signal (z-score) [17] | glycan array binding signal (z-score) [18] | glycan array binding signal (z-score) [19] | glycan array binding signal (z-score) [20] | glycan array binding signal (z-score) (Neu5Ac(a2-6)Gal) | glycan array binding signal (z-score) [21] | glycan array binding signal (z-score) [22] | glycan array binding signal (z-score) [23] | glycan array binding signal (z-score) [24] | glycan array binding signal (z-score) [25] | glycan array binding signal (z-score) (Fuc(a1-2)GlcNAc) | glycan array binding signal (z-score) (Fuc(b1-3)GlcNAc) | glycan array binding signal (z-score) (Gal(a1-3)GalNAc) | glycan array binding signal (z-score) (Gal(a1-4)Gal(b1-4)Glc) | glycan array binding signal (z-score) [26] | glycan array binding signal (z-score) (GalNAc(b1-3)GalNAc) | glycan array binding signal (z-score) [27] | glycan array binding signal (z-score) [28] | glycan array binding signal (z-score) (Man(a1-2)Man(a1-3)Man) | glycan array binding signal (z-score) [29]
1 | GH95CBM (Clostridium perfringens) (protein) EKVAVETSVYLSELEWKSASTGYGEIQKDASCDGNTITLKGENGEKVSYDKGIGTHAHSEIVYSLEGLDYYDYFETFVGVDQEMAGTVASISFEVYLDNEKVFDSGLMTGDTTQKHVKVPIAGKNTLKLVVKDGGDSIGSDHGSFGDAKLT | -0.334 | -0.325 | -0.296 | -0.321 | -0.291 | 4.88 | 2.38 | 4.91 | -0.312 | 4.18 | -0.283 | -0.311 | -0.326 | 3.34 | 3.84 | 6.95 | -0.227 | -0.347 | -0.133 | -0.319 | 1.43 | -0.265 | -0.357 | -0.362 | -0.355 | -0.298 | -0.343 | -0.367 | -0.34 | – | – | – | – | – | – | – | – | – | – | –
2 | F17eG (Escherichia coli), Q9RH92 (protein) MTNFYKVFLAVFILVCCNISHAAVSFIGSTENDVGPSQSSYSRTHAMDNLPFVYNTGYNIGYQNANVWRISGGFCVGLDGKVDLPVVGSLDGQSIYGLTEEVGLLIWMGDTNYSRGTAMSGNSWENVFSGWCVGNYVSTQGLSVHVRPVILKRNSSAQYSVQKTSIGSIRMRPYNGSSAGSVQTTVNFSLNPFTLNDTVTSCRLLTPSAVNVSLAAISAGQLPSSGDEVVAGTTSLKLQCDAGVTVWATLTDATTPSNRSDILTLTGASTATGVGLRIYKNTDSTPLKFGPDSPVKGNENQWQLSTGTETSPSVRLYVKYVNTGEGINPGTVNGISTFTFSYQ | – | – | – | – | – | – | – | – | – | – | – | – | – | -0.31 | – | – | – | 4.59 | – | – | – | -0.097 | – | – | – | – | – | – | – | -0.298 | -0.176 | -0.315 | -0.302 | -0.293 | 4.13 | 4.3 | 4.3 | 0.197 | -0.302 | -0.208
